The text below walks through data of PubChem BioAssay (NCATS).

Experiment [1] deals with Endonuclease 4 (Escherichia coli (strain K12)) (UniProt P0A6C1). Kind of experiment: Counterscreen for APE1 Inhibitors: qHTS Validation Assay for Inhibitors of Endonuclease IV (AID 1708). Put shortly:
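qHTS concentration-response format; LOPAC1280 tested under APE1-screen conditions. 2 nM enzyme, 15 min compound preincubation at RT, then 50 nM TAMRA/BHQ-2 abasic substrate; kinetic fluorescence read, three reads at 60 s intervals.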
In general terms: The purpose of a counterscreen is to sort out artefacts and off-target activity.

Experiment [2] can be described thus: qHTS for differential inhibitors of proliferation of Plasmodium falciparum line 7G8 (AID 1815).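 Also: potency is read from the fitted curve at half-maximal effect; parasite growth measured after three days of incubation.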 On the technique in general: qHTS replaces the single test concentration by a dilution series.
Experiment [3] is described as follows: qHTS for differential inhibitors of proliferation of Plasmodium falciparum line 3D7 (AID 1876). Also: potency is read from the fitted curve at half-maximal effect.
Experiment [4] in a line: qHTS for differential inhibitors of proliferation of Plasmodium falciparum line D10 (AID 1877).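 Also: potency is read from the fitted curve at half-maximal effect; parasites grown with compound for 72 h before DNA staining.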
Experiment [5] is described as follows: qHTS for differential inhibitors of proliferation of Plasmodium falciparum line Dd2 (AID 1882). Also: potency is read from the fitted curve at half-maximal effect; nearly all actives have a fitted effect of over 65% in size. Particulars: Potency: Plasmodium falciparum Dd2 proliferation inhibition. A digest of the protocol:
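Dd2-infected erythrocytes (0.3% parasitemia, 2.5% hematocrit final) incubated with compound 72 h at 37 C, 5% CO2; lysed with saponin/Triton buffer containing SYBR Green I, incubated overnight in the dark, then read by fluorescence (485/535 nm). Normalized to 0.29 uM artemisinin and DMSO.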

A short description of experiment [6]: qHTS for differential inhibitors of proliferation of Plasmodium falciparum line HB3 (AID 1886).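 Also: potency is read from the fitted curve at half-maximal effect; parasites grown with compound for 72 h before SYBR Green readout.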 Particulars: Potency: Plasmodium falciparum HB3 proliferation inhibition.
The target in experiment [7] is Ferritin light chain (Equus caballus) (UniProt P02791). Put plainly: qHTS Validation Assay for Identification of Novel General Anesthetics (AID 2323). Also: series mostly up to about 77 µM. Put shortly:
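Horse-spleen apoferritin (10 uM) in PBS with 50% saturated 1-aminoanthracene; compounds pin-transferred, 10 min at room temperature. Fluorescence read at 380/535 nm, normalized to free 1-AMA and 1-AMA/apoferritin values; four-parameter Hill fit.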

Experiment [8] addresses ATP-dependent DNA helicase Q1 (Homo sapiens) (UniProt P46063). Put plainly: qHTS Validation Assay for Inhibitors of RecQ-Like Dna Helicase 1 (RECQ1) (AID 2353). Put shortly:
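50 nM RECQ1T1 preincubated 15 min with compound in Tris pH 8.0 buffer with MgCl2, DTT, Tween-20 and 2.5 ug/ml poly(dI-dC); started with 200 nM TAMRA/BHQ-2 forked duplex and 2 mM ATP. Unwinding read as fluorescence (525/598 nm), two reads 2 h apart.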

Experiment [9] is described as follows: High Content Imaging Cell-Based qHTS for Inhibitors of the mTORC1 Signaling Pathway in MEF Cells (AID 2667).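 Also: Tsc2-/- p53-/- MEFs stably re-expressing wild-type Tsc2 exposed 24 h; series mostly up to about 38 µM.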 Put shortly: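 Immunofluorescence for rpS6 phosphorylation in MEFs of Tsc2-/-, p53-/- background rescued with WT Tsc2. Compound exposure lasted 24 hrs. Inhibition was scored against rapamycin-treated control wells.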
The nature of experiment [10]: Validation screen for small molecules that induce DNA re-replication in MCF 10A normal breast cells (AID 463097). Also: nearly all actives have a fitted effect of over 60% in size. Put shortly: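 MCF 10A cells exposed to compound 48 hr at 37 C, 5% CO2, then Hoechst-stained 40 min. Laser-scanning imaging of nuclear DNA content (405 nm ex, 500-530 nm em); re-replication scored as rise in nuclei with elevated fluorescence intensity.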

Experiment [11] concerns the target Ubiquitin carboxyl-terminal hydrolase 2 (Homo sapiens) (UniProt O75604). Put plainly: qHTS Validation Assay for Inhibitors of Ubiquitin-specific Protease USP2a Using CHOP2 as the Reporter (AID 463106). Put shortly: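 10nM USP2 core + cpd, 30min RT; add 25nM Ub-CHOP2/25nM substrate; 60min RT; FI 485/531nm. Buffer Tris pH 8.0, CaCl2, BME, CHAPS. Norm. to NEM = 100% inhibition; time-zero read flags fluorescent artifacts.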

The target of experiment [12] is Tumor susceptibility gene 101 protein (Homo sapiens) (UniProt Q99816). Kind of experiment: qHTS Validation Assay for Iinhibitors of HIV-1 Budding by Blocking the Interaction of PTAP/TSG101 (AID 485342; calls by dose curve). Put shortly: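 Tsg101 binding domain (10 uM) with FITC-labeled PTAP peptide (50 nM) in HEPES pH 7.5 buffer, 20 min at r.t. with compounds. Binding measured by fluorescence polarization.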
Tumor susceptibility gene 101 protein (Homo sapiens), sequence (Q99816 whole entry, looked up, the tested form may be a part): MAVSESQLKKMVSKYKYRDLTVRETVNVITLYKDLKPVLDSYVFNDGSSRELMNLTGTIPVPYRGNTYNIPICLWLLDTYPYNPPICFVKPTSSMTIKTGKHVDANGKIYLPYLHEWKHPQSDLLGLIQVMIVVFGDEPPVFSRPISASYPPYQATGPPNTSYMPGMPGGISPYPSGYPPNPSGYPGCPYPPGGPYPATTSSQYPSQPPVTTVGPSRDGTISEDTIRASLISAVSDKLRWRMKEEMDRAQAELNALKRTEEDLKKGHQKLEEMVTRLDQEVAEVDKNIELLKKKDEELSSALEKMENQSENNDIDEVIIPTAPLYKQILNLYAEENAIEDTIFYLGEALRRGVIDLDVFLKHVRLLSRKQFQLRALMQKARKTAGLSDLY

Experiment [13] deals with Beta-2 adrenergic receptor (Homo sapiens) (UniProt P07550). Put plainly: qHTS validation assay of beta-arrestin-biased ligands of beta2-adrenergic receptor (AID 485366). Put shortly: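 Arrestin-recruitment (Tango) reporter: ligand-bound beta2-AR recruits beta-arrestin, releasing tTA, which upregulates luciferase. Titrations of up to 46 microM incubated 18 hr at 37 degrees C before luminescent readout.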
Beta-2 adrenergic receptor (Homo sapiens), sequence (P07550 whole entry, looked up): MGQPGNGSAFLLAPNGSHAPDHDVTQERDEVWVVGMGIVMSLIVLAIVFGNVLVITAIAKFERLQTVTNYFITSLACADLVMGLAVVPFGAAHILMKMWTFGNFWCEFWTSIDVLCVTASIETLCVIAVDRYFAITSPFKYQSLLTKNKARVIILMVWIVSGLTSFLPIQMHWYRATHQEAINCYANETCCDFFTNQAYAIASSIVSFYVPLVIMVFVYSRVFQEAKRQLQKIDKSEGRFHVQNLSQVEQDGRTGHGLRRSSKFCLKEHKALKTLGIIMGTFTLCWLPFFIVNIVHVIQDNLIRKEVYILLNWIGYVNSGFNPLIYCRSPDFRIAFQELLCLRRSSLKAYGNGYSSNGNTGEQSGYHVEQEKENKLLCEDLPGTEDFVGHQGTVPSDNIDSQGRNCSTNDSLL

Experiment [14] in a line: Quantitative high throughput screen for delayed death inhibitors of the malarial parasite plastid, 96 hour incubation (AID 488745). Also: potency is read from the fitted curve at half-maximal effect; nearly all actives have a fitted effect of over 70% in size. Put shortly:
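Infected erythrocytes were added to compound in Albumax-supplemented RPMI 1640 at 0.1% parasitemia and 2% hematocrit (final), incubated 96 h at 37 C under 5% CO2, then luciferase reagent was added and luminescence measured.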

Experiment [15] has as its target Thioredoxin reductase 1, cytoplasmic (Rattus norvegicus) (UniProt O89049). Kind of experiment: qHTS Assay for Substrates of Mammalian Selenoprotein Thioredoxin Reductase 1 (TrxR1) (AID 488772).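 Also: NADPH fluorescence in the first read after selenite addition and not the 8 min delta; series mostly up to about 57 µM; a drop in NADPH fluorescence below the no-compound background marks a TrxR1 substrate.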 A digest of the protocol:
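Quantitative HTS in Tris-HCl buffer at pH 7.5 with EDTA and Tween-20, using rat TrxR1, 400 uM NADPH and 400 uM selenite (final). A fall in initial NADPH fluorescence relative to background marked substrate behaviour.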

The target is the same in experiment [16]. Put plainly: qHTS Assay for Inhibitors of Mammalian Selenoprotein Thioredoxin Reductase 1 (TrxR1) (AID 488773). Also: potency is read from the fitted curve at half-maximal effect; nearly all actives have a fitted effect of over 40% in size. Particulars: Potency: inhibition. A digest of the protocol:
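Steps: enzyme (90 nM) plus NADPH (400 uM final), 5 min at ~22 deg C; compound added, 15 min; selenite (400 uM final) added; fluorescence followed for 8 min. Concentration-response curves derived from the normalized delta values.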

Experiment [17] deals with Flap endonuclease 1 (Homo sapiens) (UniProt P39748). Kind of experiment: qHTS Validation Assay for the Inhibitors of Human Flap endonuclease 1 (FEN1) (AID 488816). Put shortly:
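Readings taken at 0 and 15 min after starting the reaction with 50 nM (final) substrate supplied the signal. Compounds had first sat with 10 nM FEN1 reagent for 15 min at room temperature. Values come from Hill-equation concentration-response fits.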

The target of experiment [18] is M-phase phosphoprotein 8 (Homo sapiens) (UniProt Q99549). Put plainly: qHTS Validation Assay for Inhibitors for MPP8 Chromodomain Interactions with Methylated Histone Tails (AID 488949). Also: top concentration of the series differs between compounds; nearly all actives have a fitted effect of over 55% in size. A digest of the protocol:
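MPP8 (50 nM) was pre-bound to 50 nM biotinylated H3(1-18)K9me3 peptide in PBS pH 7.4 with 0.01% Tween-20. Compounds were then added for 30 min at room temperature, and complex disruption was read by AlphaScreen with streptavidin donor and nickel-chelate acceptor beads.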

Experiment [19] has as its target Methanococcus maripaludis chaperonin (MmCpn) (UniProt Q6LX38). Put plainly: High-Throughput Screening for Modulators of Cytosolic Chaperonin Activity: MmCpn Primary Screen (AID 488978).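 Also: 50 nM MmCpn enzyme hydrolysing 30 µM ATP at 37 °C.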 A digest of the protocol:
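MmCpn at 50 nM final was preincubated 5 min at RT with compound. ATP was then added at 30 uM final for 10 min at 37 C. ADP formed was detected by Transcreener HTRF (665/590 nm).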

In experiment [20] the target is Transient receptor potential cation channel subfamily V member 1 (Homo sapiens) (UniProt Q8NER1). Put plainly: HTS Assay for Compounds that Act as Enhancers of the Vanilloid Receptor 1 (AID 488979). A digest of the protocol:
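Calcium influx kinetics via Fluo-8 (480/520 nm) in TRPV1-expressing cells, 2000/well cultured overnight at 35.5C. Compound-alone read 3 min (agonist phase), followed by EC20 capsaicin challenge for 2 min (enhancer phase).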

Records with an inconclusive call do not appear. Active and inactive are the calls of the source. Unless noted, calls follow the shape of the dose curve; as a rule, active = well fitted curve in the direction sought with a large enough effect; inconclusive = small, poorly fitted or top-dose-only effect, or another doubt; inactive = no such curve, though single readings can be large; an effect the other way counts as inactive or inconclusive.

Thioredoxin reductase 1, cytoplasmic (Rattus norvegicus), sequence (O89049 whole entry, looked up): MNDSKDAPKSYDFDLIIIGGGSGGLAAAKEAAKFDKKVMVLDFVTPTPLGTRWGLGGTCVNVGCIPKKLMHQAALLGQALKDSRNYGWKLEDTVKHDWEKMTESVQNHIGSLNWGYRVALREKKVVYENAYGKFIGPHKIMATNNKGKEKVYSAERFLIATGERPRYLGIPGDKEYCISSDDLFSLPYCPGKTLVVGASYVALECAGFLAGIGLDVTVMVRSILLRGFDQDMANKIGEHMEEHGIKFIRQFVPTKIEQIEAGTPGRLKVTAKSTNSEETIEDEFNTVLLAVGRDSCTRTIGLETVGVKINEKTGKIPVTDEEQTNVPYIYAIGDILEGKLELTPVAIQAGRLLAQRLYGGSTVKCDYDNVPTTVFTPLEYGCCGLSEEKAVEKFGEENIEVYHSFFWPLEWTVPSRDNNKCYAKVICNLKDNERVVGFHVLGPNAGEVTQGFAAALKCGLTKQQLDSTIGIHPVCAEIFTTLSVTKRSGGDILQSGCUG
Ferritin light chain (Equus caballus), sequence (P02791 2-175 limits assumed): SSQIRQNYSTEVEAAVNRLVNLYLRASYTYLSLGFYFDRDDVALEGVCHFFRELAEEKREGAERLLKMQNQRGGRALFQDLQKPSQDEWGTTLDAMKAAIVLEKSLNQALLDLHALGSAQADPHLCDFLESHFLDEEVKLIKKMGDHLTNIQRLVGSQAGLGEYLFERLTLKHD
Ubiquitin carboxyl-terminal hydrolase 2 (Homo sapiens), sequence (O75604 whole entry, looked up): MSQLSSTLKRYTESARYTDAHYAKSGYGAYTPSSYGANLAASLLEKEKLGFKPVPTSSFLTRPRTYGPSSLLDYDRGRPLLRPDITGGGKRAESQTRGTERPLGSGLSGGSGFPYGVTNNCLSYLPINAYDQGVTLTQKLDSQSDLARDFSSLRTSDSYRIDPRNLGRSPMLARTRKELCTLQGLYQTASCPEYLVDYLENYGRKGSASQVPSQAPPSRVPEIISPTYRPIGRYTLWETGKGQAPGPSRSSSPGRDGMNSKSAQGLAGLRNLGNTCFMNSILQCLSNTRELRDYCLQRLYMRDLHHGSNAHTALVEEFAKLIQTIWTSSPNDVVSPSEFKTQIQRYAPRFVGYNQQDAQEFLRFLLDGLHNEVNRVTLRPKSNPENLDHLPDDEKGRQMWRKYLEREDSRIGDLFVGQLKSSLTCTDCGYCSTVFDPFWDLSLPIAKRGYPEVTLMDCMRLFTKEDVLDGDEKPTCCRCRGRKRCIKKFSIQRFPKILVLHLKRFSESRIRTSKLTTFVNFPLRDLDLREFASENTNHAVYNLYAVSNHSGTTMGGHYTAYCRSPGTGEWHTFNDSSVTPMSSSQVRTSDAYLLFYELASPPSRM
Methanococcus maripaludis chaperonin (MmCpn), sequence (Q6LX38 1-543): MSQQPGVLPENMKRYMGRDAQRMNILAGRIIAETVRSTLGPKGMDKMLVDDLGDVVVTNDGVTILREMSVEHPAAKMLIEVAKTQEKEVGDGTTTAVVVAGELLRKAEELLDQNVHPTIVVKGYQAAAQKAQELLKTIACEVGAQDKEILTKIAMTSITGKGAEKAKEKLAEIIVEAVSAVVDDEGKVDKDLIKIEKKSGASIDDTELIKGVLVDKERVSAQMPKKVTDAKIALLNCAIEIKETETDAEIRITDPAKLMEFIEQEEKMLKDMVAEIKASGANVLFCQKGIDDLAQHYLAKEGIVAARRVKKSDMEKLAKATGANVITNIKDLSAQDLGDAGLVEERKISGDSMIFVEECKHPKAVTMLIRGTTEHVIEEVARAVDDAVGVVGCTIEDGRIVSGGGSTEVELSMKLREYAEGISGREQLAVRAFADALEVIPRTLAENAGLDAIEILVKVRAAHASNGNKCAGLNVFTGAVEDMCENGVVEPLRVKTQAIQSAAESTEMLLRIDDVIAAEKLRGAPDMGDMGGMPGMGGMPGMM
M-phase phosphoprotein 8 (Homo sapiens), sequence (Q99549 whole entry, looked up): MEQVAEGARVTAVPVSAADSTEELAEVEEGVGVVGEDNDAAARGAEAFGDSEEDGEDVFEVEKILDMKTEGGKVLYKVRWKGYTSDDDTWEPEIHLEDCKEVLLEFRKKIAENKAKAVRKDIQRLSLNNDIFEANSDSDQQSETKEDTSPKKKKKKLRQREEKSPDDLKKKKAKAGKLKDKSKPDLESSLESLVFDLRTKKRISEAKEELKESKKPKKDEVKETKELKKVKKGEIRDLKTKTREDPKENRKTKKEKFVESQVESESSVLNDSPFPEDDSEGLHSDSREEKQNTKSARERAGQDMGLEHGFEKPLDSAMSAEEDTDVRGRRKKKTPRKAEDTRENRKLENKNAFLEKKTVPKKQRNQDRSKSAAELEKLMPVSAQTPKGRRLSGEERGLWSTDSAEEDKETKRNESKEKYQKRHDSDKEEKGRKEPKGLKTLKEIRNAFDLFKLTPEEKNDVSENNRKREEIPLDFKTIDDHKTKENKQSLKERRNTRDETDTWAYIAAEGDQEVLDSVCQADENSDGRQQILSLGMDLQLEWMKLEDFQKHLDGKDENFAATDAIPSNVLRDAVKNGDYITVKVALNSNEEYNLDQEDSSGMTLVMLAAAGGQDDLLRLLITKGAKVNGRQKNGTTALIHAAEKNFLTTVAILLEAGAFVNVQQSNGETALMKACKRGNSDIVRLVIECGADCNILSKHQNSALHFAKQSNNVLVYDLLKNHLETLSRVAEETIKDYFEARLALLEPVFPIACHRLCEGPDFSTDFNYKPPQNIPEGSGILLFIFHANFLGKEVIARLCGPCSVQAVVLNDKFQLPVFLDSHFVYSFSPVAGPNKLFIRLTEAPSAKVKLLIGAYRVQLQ
ATP-dependent DNA helicase Q1 (Homo sapiens), sequence (P46063 whole entry, looked up): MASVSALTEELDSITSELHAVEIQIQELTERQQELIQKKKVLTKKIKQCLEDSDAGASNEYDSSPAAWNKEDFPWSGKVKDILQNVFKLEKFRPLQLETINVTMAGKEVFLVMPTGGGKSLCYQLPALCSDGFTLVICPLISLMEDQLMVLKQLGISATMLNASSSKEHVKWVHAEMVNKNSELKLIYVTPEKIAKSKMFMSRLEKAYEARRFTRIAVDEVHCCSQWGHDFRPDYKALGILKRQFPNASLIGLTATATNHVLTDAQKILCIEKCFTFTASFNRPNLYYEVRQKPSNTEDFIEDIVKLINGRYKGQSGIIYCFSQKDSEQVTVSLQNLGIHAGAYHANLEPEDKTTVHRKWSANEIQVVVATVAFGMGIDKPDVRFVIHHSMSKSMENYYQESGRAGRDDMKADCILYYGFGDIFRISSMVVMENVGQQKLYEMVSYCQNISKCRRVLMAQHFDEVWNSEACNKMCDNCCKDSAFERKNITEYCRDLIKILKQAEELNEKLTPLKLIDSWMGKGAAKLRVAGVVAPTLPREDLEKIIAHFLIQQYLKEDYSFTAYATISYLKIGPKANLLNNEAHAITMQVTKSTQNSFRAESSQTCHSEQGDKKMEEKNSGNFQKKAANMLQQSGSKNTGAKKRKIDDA
Transient receptor potential cation channel subfamily V member 1 (Homo sapiens), sequence (Q8NER1 whole entry, looked up): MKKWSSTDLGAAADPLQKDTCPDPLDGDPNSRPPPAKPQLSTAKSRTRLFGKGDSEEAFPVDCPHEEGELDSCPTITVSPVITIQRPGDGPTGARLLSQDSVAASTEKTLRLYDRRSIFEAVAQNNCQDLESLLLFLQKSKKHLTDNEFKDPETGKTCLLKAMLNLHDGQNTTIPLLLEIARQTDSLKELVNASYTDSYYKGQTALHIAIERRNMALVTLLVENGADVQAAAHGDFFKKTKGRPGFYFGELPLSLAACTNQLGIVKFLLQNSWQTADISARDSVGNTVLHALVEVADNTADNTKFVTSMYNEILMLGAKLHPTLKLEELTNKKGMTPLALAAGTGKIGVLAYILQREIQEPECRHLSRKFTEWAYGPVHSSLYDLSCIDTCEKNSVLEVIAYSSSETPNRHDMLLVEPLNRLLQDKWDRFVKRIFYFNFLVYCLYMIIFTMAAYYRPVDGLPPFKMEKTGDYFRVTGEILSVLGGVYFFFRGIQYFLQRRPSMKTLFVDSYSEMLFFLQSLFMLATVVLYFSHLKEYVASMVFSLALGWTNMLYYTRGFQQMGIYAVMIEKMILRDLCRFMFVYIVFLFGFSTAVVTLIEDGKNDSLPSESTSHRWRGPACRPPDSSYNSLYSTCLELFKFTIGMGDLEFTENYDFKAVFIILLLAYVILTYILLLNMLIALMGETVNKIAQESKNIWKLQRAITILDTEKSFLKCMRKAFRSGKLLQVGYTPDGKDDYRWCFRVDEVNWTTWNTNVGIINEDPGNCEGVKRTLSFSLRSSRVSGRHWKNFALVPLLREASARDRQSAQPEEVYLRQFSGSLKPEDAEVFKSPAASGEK

On to `S=C(Nc1ccccc1)Nc1nccs1`, for which the Potency entry in experiment [1], in experiment [8], in experiment [9], in experiment [10], in experiment [11] and in experiment [17] was “inactive” in each case. Further, in experiment [18], the Potency result was “inactive”. The Potency in [2] is 3.55 µM (active); in experiment [3], 7.94 µM (active); in experiment [4] it was 12.6 µM (active); in experiment [5] it was 11.2 µM (active); in experiment [6] it was 8.91 µM (active); in experiment [14], 9.28 µM (active). Besides, the Potency in [16] is 5.97 µM (active). The molecule was classed as inactive in [7], in [12], in experiment [13], in experiment [15], in experiment [19] and in [20].
